# High-throughput results deposited in PubChem BioAssay by National Center for Advancing Translational Sciences (NCATS).
# IL-1B inflam inh: inhibitors of inflammasome signaling (IL-1 beta secretion); THP-1 LPS/ATP IL-1B secretion, AlphaLISA, 16 h; stronger effect = lower value; activity change, % at 57.5 µM; 360,000 tested, 4.7% active; in the data active means activity change below about -50%; inconclusive means mostly about -30% to -49%
#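 Secreted IL-1B measured by AlphaLISA bead assay after 16 h compound exposure of THP-1 cells; compounds (final up to 57.5 uM) added 1 h before LPS (250 ng/mL) and ATP (1.25 mM) stimulation; lower signal means less secretion.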
# DT40 TDP1 no CPT: qHTS for Inhibitors of human tyrosyl-DNA phosphodiesterase 1 (TDP1): qHTS in cells in absence of CPT; DT40 Tdp1-/- hTDP1 cells, no CPT, ATP luminescence, 48 h; 420,000 tested, 15% active; Potency, µM (highest dose often 46.2 µM), without a hit: at the top dose activity change, negative = growth inhibition, actives largely listed as inhibitors; further: potency means the concentration at half of the fitted maximal effect; nearly all actives have a fitted effect of over 55% in size
#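 Seeded 400 DT40-hTDP1 cells/well (vehicle DMSO, no 20 nM CPT); pinned compounds; ≥48 hr at 37 °C; CellTiter-Glo luminescence as viability measure.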
# ELG1 DNA repair: blocks ELG1-dependent DNA repair in HEK293T cells. HEK293T ELG1-luciferase reporter, luminescence, 16 h; DNA damage induced by 5-fluorouridine. Potency, µM (highest dose often 46.1 µM), inactives show at the highest dose activity change, negative = inhibition, hits mostly inhibitors. 330,000 tested, 2.3% active; further: potency means the concentration at half of the fitted maximal effect; nearly all actives have a fitted effect of over 55% in size
#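 Quantitative HTS, concentration-response format. 2,000 cells/well co-treated with 5-fluorouridine and compound, 16 hr in 5% CO2 at 37 °C; ONE-Glo luminescence read after 30 min.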
# Giardia killer: kills Giardia lamblia; Giardia lamblia trophozoite viability; 340,000 tested, 0.15% active; activity change, % at 7.66 µM, hits read low; in the data active means activity change below about -80%; inconclusive means between about -30% and that limit;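 further: parasites exposed to compound for two days anaerobically before the ATP read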
#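 Compounds were tested on trophozoites seeded at 100 cells/well and held 48 hrs at 37 deg C anaerobically. An ATP-based luminescent kit measured the remaining live cells.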
# DT40 TDP1 CPT: DT40-hTDP1 cell growth loss with CPT; chicken DT40 Tdp1-/-;hTDP1 cells + 20 nM CPT, ATP luminescence, 48 h; Potency, µM (series often up to 46.2 µM), for inactives: top-dose activity change, negative = growth inhibition, most hits filed as inhibitors; 420,000 tested, 12% active; AID 686979; further: potency means the concentration at half of the fitted maximal effect; nearly all actives have a fitted effect of over 55% in size
#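 Chicken DT40 Tdp1-/- cells stably complemented with human TDP1 were seeded at 400 cells/well in medium containing 20 nM camptothecin, exposed to pin-transferred compounds, and grown at 37 °C for at least 48 hr. Viability was read as ATP luminescence.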
# TDP1 inh: TDP1 (human) enzyme inhibition; recombinant TDP1, AlphaScreen DNA substrate cleavage; 350,000 tested, 0.28% active; Potency, µM (highest dose often 130 µM), without a hit: top-dose activity change, negative = inhibition, actives largely listed as inhibitors; further: potency means the concentration at half of the fitted maximal effect; nearly all actives have a fitted effect of over 40% in size
# Target sequence (Q9NUW8 whole entry, looked up): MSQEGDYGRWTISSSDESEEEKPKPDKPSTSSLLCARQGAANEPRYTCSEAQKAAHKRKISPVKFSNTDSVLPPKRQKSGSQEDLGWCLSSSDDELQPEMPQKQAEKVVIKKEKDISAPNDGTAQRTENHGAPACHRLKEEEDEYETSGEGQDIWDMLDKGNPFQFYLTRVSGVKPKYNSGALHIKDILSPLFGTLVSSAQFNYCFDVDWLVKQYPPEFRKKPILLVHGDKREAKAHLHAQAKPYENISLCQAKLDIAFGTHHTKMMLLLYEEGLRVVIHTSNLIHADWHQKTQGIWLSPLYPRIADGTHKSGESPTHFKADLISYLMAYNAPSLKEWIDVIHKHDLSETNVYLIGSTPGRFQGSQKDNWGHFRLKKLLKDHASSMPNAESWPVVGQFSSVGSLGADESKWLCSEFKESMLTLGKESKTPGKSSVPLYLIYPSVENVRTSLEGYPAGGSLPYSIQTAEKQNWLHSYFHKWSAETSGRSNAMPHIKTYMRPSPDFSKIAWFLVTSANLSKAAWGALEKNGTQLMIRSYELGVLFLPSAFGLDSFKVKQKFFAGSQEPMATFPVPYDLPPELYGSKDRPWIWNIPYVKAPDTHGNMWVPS
#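 Recombinant human Tdp1 (E. coli-expressed, 1 nM final) preincubated with compounds 15 min at room temperature, then 5'-biotin/3'-phosphotyrosine-FITC DNA substrate (15 nM final) added for 5 min. AlphaScreen beads (10 ug/ml final) added 10 min; cleavage lowers signal.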
# The depositor's hits bear a star; ? = inconclusive; / = no result shown; [ ] = remark or other dose. Compounds with a hit are over-represented: about 19% of the library has one in this group of screens. Unless noted, the call rests on the fitted dose curve; in most records, active means well fitted curve in the direction sought with a large enough effect; inconclusive means small, poorly fitted or top-dose-only effect, or another doubt; inactive means no such curve, though single readings can be large; an effect the other way counts as inactive or inconclusive. On the % scale 0 is the no-effect control and ±100 the full control effect.
SMILES,IL-1B inflam inh,DT40 TDP1 no CPT,ELG1 DNA repair,Giardia killer,DT40 TDP1 CPT,TDP1 inh
N#Cc1cccc(NC(=O)c2cc(C3CCCCN3S(=O)(=O)c3cccc4cccnc34)on2)c1 (centres undefined),-1,18µM*,/,/,?,/
COc1c(/C=N/Nc2nc(N3CCCCC3)nc(N3CCCCC3)n2)cccc1[N+](=O)[O-],-17,?,-2%,-2,?,3%
COc1ccc(S(=O)(=O)NCC(=O)N(CC(=O)NCC2CCCO2)Cc2ccc(F)cc2)cc1 (centres undefined),-23,-11%,21%,-8,-14%,3%
COc1ccc(CCNc2ccc(C(=O)O)cc2[N+](=O)[O-])cc1OC,27,8%,10%,1,9%,5%
COC(=O)C1=CN(Cc2ccc(C)cc2)C=C(C(=O)OC)C1c1ccc(F)c(F)c1,-27,23µM*,-2%,-1,?,/
COc1ccc(S(=O)(=O)NCC(=O)O)cc1C(=O)NC1CCCCC1,-10,-13%,25%,-21,-12%,6%
CC1(C(=O)NCc2ccc(Cl)cc2)CCN1C(=O)c1cccc(F)c1 (centres undefined),-2,?,/,/,?,/
CC(=O)NC(NC(=S)Nc1ccc(N=Nc2ccccc2)cc1)C(Cl)(Cl)Cl (centres undefined),-19,?,8%,22,?,-12%
Cc1ccc(-n2c(C)cc(C3N=C(N)Nc4nc5ccccc5n43)c2C)c(C)c1 (centres undefined),?,23µM*,-9%,-7,21µM*,11%
Cc1cc(C(=O)CSc2n[nH]c(N)n2)c(C)n1-c1ccc(F)cc1,2,?,?,13,21µM*,9%
COc1cccc(CNC(=O)CSCc2cnn(-c3ccccc3)c2-n2cccc2)c1OC,?,?,?,0,26µM*,8%
COc1cc(OC)c2c(-c3ccccc3)cc(=O)oc2c1C(CC(=O)N1CCOCC1)c1ccc(N(C)C)cc1 (centres undefined),4,?,?,-1,?,22%
COc1ccccc1CNC(=O)CSc1nc(-c2ccccc2)cn1N,0,-17%,4%,-27,?,10%
O=C(Nc1ccc(Br)cc1)c1cccc(N2C(=O)C3C4C=CC(C4)C3C2=O)c1 (centres undefined),-23,?,?,-1,23µM*,3%
Cc1ccc(OCc2cc(C(=O)N(C)CCc3nc4ccccc4[nH]3)no2)cc1C,9,21µM*,?,-23,15µM*,/
Cc1ccc(S(=O)(=O)Nc2cc(-c3nn(C)c(=O)c4ccccc34)ccc2N2CCOCC2)cc1,18,?,?,-13,?,7%
N#Cc1cccc(OCCCN2CCC(C(O)(c3ccccc3)c3ccccc3)CC2)c1,-57*,16µM*,/,/,?,/
COc1ccc(NC(=O)c2c(NCc3cccs3)sc3c2CCCC3)cc1,/,21µM*,/,/,?,3%
Cc1cc(C(=O)OCC(=O)c2ccc3c(c2)NC(=O)CO3)c2ccccc2n1,38,-1%,-22%,-6,-2%,5%
Cc1c(C(=O)C(=O)N2c3ccc(F)cc3CCC2C)c2ccccc2n1C (centres undefined),27,2.6µM*,-1%,5,2.6µM*,-1%
O=C(/C=C/c1ccc(S(=O)(=O)N2CCOCC2)cc1)NC(=S)NCCCn1ccnc1,-75*,?,?,-9,?,-3%
O=C(NNc1ccccc1[N+](=O)[O-])Nc1ccccc1,0,?,3%,3,15µM*,7%
Cc1ccc(OCc2nnc(SCc3nc4ccccc4[nH]3)n2Cc2ccco2)cc1,-19,18µM*,9.2µM*,22,15µM*,4%
N#Cc1cccc(CN2CCC(=O)N([C@H](CO)Cc3ccccc3)CC2)c1,11,-7%,-5%,-1,-3%,/
CN(C(=O)c1ccccc1F)C(c1ccccc1)c1ccccc1,-10,16µM*,-13%,7,10µM*,4%
SMILES,IL-1B inflam inh,DT40 TDP1 no CPT,ELG1 DNA repair,Giardia killer,DT40 TDP1 CPT,TDP1 inh
CCOc1ccc2[nH]c3c(N4CCc5ccccc5C4)ncnc3c2c1,/,16µM*,18µM*,7,15µM*,4%
O=C(Oc1ccc(/C=N/Nc2nc(N3CCCCC3)nc(N3CCCCC3)n2)cc1)c1ccco1,-2,16µM*,-3%,-18,?,4%
CCOC(=O)C1CCCN(c2nc3c(S(=O)(=O)c4ccc(CC)cc4)nnn3c3ccsc23)C1 (centres undefined),/,?,/,/,?,-5%
Cc1ccc(Cl)cc1Nc1nc(N2CCOCC2)nc(N2CCOCC2)n1,-54*,?,?,-18,?,4%
CC(C)(C)c1ccc(C(=O)N2CCCC(c3nc4c(nnn4Cc4cccc(F)c4)c(=O)[nH]3)C2)cc1 (centres undefined),/,?,/,/,?,4%
CC(C)=CCC/C(C)=C/C=C/C(C)=C/C=C/C(C)=C/C=C/C=C(C)/C=C/C=C(C)/C=C/C=C(\C)CCC=C(C)C,/,?,/,/,?,2%
O=C(CNC(=O)C1CCCCC1)NC1CCCCC1,19,-1%,?,7,-8%,5%
CCOC(=O)C1=CCN(S(=O)(=O)c2ccc(C)cc2)C1c1ccc(C)cc1 (centres undefined),87,?,/,/,?,/
O=C(c1ccccc1F)N1CCN(c2ccc([N+](=O)[O-])c3ncccc23)CC1,-3,21µM*,?,-12,15µM*,0%
Cc1ccccc1NC(=O)NCC1CCN(c2ccc(S(=O)(=O)N3CCOCC3)cc2)CC1,-9,21µM*,-12%,0,23µM*,10%
Cc1cc(NC(=O)c2c(F)cccc2Cl)n(-c2nc3ccccc3[nH]2)n1,0,23µM*,21µM*,-8,?,8%
O=C(Cn1ncc2ccsc2c1=O)N1CCN(c2ccc(F)cc2)CC1,/,/,/,/,/,-1%
COc1cccc(/C=N/NC(=O)c2nc(-c3ccccc3)cc(-c3ccccc3)n2)c1O,11,9.2µM*,?,6,12µM*,?
Cc1cccc(C)c1NC(=O)C(c1ccnc2ccccc12)n1c(=O)c(-c2ccco2)nc2ccccc21 (centres undefined),-8,16µM*,/,/,?,/
CCOC(=O)c1c(C)oc2ccc(O)c(CN(C)C)c12,-23,?,-16%,6,-20%,3%
COc1ccc(-c2cc(C(=O)OCC(=O)c3c(N)n(C)c(=O)n(C)c3=O)c3ccccc3n2)cc1,-53*,1.6µM*,9%,4,4.1µM*,1%
